# Bioassay records (PubChem)
# Autofluor counter: counter-screen for toxin protease inhibitors: compound fluorescence; AID 624483; fluorescence intensity (concentration not given with the values); actives 3.1% (n = 360,000); compound autofluorescence counterscreen, microsphere flow cytometry; active compounds read high; in the data active means fluorescence intensity above about 16000; inconclusive means no clear call, values can overlap the other calls
# Anthrax LF prot: blocks Bacillus anthracis lethal factor protease. AID 588501. multiplex microsphere protease cleavage assay, LF. actives 0.12% (n = 360,000). inhibition, % at 10 µM. P15917; further: plate controls were buffer without enzyme for full effect and enzyme alone for no effect
# Target sequence (P15917 whole entry, looked up): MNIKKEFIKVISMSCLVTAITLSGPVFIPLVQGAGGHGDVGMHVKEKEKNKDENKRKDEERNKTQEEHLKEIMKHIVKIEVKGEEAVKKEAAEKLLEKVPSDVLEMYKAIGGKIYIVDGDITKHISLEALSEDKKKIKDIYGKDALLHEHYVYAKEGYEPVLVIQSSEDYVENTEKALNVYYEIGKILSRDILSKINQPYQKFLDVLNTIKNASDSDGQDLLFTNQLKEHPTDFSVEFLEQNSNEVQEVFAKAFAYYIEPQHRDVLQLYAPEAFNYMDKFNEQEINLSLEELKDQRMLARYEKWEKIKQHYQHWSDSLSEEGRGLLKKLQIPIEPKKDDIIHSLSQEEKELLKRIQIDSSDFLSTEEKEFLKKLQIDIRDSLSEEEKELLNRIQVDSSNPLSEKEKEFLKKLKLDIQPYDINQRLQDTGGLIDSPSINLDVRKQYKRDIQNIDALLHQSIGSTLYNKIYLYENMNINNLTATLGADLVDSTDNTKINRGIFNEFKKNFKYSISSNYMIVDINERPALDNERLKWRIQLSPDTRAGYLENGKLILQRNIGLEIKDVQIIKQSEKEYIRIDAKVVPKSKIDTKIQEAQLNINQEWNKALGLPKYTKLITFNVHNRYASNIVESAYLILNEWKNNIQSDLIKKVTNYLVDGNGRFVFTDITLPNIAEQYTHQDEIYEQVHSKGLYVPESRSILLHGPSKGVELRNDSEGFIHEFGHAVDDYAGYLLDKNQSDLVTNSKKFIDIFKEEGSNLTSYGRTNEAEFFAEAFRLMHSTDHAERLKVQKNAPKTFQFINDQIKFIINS
# BoNT F protease: blocks Botulinum neurotoxin F light chain protease. Multiplex microsphere protease cleavage assay, flow cytometry. inhibition, % at 10 µM. actives 0.22% (n = 360,000). AID 588497; in the data active means inhibition above about 35%, passing the limit was not always enough; inconclusive means no clear call, values can overlap the other calls; further: plate controls were buffer without enzyme for full effect and enzyme alone for no effect
# BoNT-A LC inh2: BoNT A light chain protease inhibition; multiplex microsphere protease substrate cleavage, flow cytometry; inhibition, % at 10 µM; actives 0.17% (n = 360,000); AID 588499; further: plate controls were buffer without enzyme for full effect and enzyme alone for no effect
# An asterisk follows results filed as active; u = inconclusive. An excerpt weighted towards active compounds, which were near 3.5% of everything screened. Unless noted, no stated cut-off is given here; in the data, active means inhibition above about 30%; inconclusive means no clear call, values can overlap the other calls; inactive means below that.
SMILES,Autofluor counter,Anthrax LF prot,BoNT F protease,BoNT-A LC inh2
Cc1ccccc1C(O)c1ccccn1 (stereo not drawn),24308*,-1,-2,-1
O=C(Nc1ccc(-c2nc3cc(NC(=O)c4cccs4)ccc3o2)cc1)c1cccs1,22139*,-1,-4,-6
C[C@H]1CN([C@@H](C)CO)C(=O)Cc2cc(NC(=O)CCC(F)(F)F)ccc2O[C@H]1CN(C)CC1CC1,4334,0,-11,0
O=C(CN1C(=O)CC(c2ccco2)Sc2ccccc21)NCc1ccc2c(c1)OCO2 (stereo not drawn),23277*,-2,-3,-3
CN(CCOc1ccc(Cl)cc1)C(=O)CN1C(=O)NC2(CCCC2)C1=O,6525,0,-13,-2
Cc1nc(C)c(C(=O)Nc2ccccc2-c2ccccc2)o1,23592*,-1,1,0
Cn1c(CN2CCCC2)nc2cc(NC(=O)c3ccc(Cl)cc3)ccc21,3884,-6,0,1
COc1cccc(C(=O)n2cnnc2N)c1OC,19978*,-2,1,2
CCCCN1C(=O)/C(=C2/Sc3ccc(OC)cc3N2CC)SC1=S,4339,-6,u,2
CCOc1ccc(CC(=O)Nc2ccc(S(=O)(=O)N3CCCC3)cc2)cc1,u,6,23,10
C[C@H](NC(=O)c1nc[nH]c1C(=O)N[C@@H](CCCCN)C(=O)OC(C)(C)C)C(=O)OCc1ccccc1,3518,-9,-5,0
Cc1[nH]c(=O)[nH]c(=O)c1CSc1nnc([C@@H](NC(=O)OC(C)(C)C)C(C)C)o1,2482,0,7,0
CCC(=O)NC(C)C(c1cccs1)N1CCN(c2ccccc2)CC1 (stereo not drawn),5467,-2,-2,2
CSCC[C@H](NC(=O)OCc1ccccc1)C(=O)O,22450*,-2,4,1
Cc1ccnc(-n2c(C)cc(C=C3C(=O)N(C)C(=S)N(C)C3=O)c2C)c1,3236,26,11,32*
COc1ccc(-n2nc(C(=O)NCC(=O)N(C)Cc3ccccc3)c3ccccc3c2=O)c(OC)c1,4168,0,4,1
CC1CCCCC12NC(=O)N(CC(=O)Nc1nccs1)C2=O (stereo not drawn),4187,-6,-5,0
CCn1c(SCC(=O)c2ccccc2)nc2ccccc2c1=O,3792,0,4,0
COCC(=O)Nc1ccccc1C(=O)Nc1ccc(OC)cc1,22328*,-2,2,1
COCCn1c(SCC(=O)OC(C)C)nnc1-c1ccccc1,24184*,-7,-3,-3
CC(C)CC(=O)Nc1nnc(S(=O)(=O)N2CCCCCC2)s1,4885,-2,-1,3
COCCNC(=O)C1(C)CCN(C(=O)c2ccc3c(c2)C(C)(C)CCC3(C)C)C1 (stereo not drawn),4378,-5,-5,0
CN(C)/C=C(\C#N)C(=O)Nc1ccc(F)cc1,2146,-2,-3,0
CCOc1cccc(C=Nc2cc(C)cc(C)c2O)c1O,22996*,-1,4,u
O=C(CN1C(=O)CCOc2ccccc21)Nc1ccc(Cl)c(S(=O)(=O)N2CCOCC2)c1,3543,-6,2,0
SMILES,Autofluor counter,Anthrax LF prot,BoNT F protease,BoNT-A LC inh2
CCOc1cccc2cc(-c3csc(NC(=O)CCC(=O)N4CCC(C)CC4)n3)c(=O)oc12,22950*,0,-2,-1
CCNC(=O)c1oc2c(c1C)C(=O)CC(C)(C)C2,20892*,-20,-1,2
Cc1cc(C)n(-c2nc(NCCN(C)C)c3c4c(sc3n2)COC(C)(C)C4)n1,3541,u,29,1
O=C(c1ccc(Br)cc1)c1cc(-c2ccccn2)c(N2CCOCC2)s1,19199*,6,5,u
N#Cc1nc(COc2ccc(F)cc2)oc1NCCN1CCOCC1,4219,-3,4,0
COCC(=O)N1CCC(Oc2ccc(C(=O)N3C[C@@H]4CCC[C@H]3C4)cc2)CC1,4474,1,-10,-1
COc1ccccc1NC(=O)CN1CCN(Cc2ccccc2)CC1,16872*,-5,-5,-2
O=[N+]([O-])c1nn(-c2ccc(Cl)cc2)n(O)c1=NCc1cccnc1,2547,-3,-13,0
COc1ccccc1Cc1noc(COc2cccc(C)c2C)n1,16962*,-1,-10,-2
C=CCn1c(N2C(=O)CC(Cc3ccccc3)C2=O)nc2ccccc21 (stereo not drawn),22688*,-2,-2,-1
CC(C)(C)NC(=O)CN(C(=O)Cn1nnc(-c2ccccc2F)n1)c1cccc2c1CCCC2,17013*,-1,-2,-1
CCCCn1c(N)c(Sc2ccccc2)c(=O)[nH]c1=O,25818*,-6,-10,-8
COC(=O)c1ccccc1-n1c(C)nc(=O)c(-c2ccccc2)c1C,4335,-4,u,-8
O=C(Cc1ccc(-c2ccccc2)cc1)NCc1ccccc1,9994,1,11,2
CCOC(=O)c1c(NC(=O)CSc2nc3ccccc3s2)sc(C)c1C,u,-1,22,6
Cc1ccc(NC(=O)c2ccc(S(=O)(=O)N3CCCCC3)cc2)nc1,4096,2,-4,0
CCOc1ccccc1O[C@H](c1ccccc1)[C@H]1CNCCO1,5818,-6,-9,0
Cc1cc(C)c(S(=O)(=O)Cc2ccccc2)c(OC(C)C)n1,3761,-9,0,2
CC(=O)NC1C(=O)N(CC(C)C)c2ccccc21 (stereo not drawn),21274*,1,-4,-5
CCOC(=O)/C(=N\Nc1cccc(C(F)(F)F)c1)N(CCOC)CCOC,22213*,0,-8,u
Cc1ccc(CNC(=O)Cc2ccc(-c3ccccc3)cc2)cc1,25102*,-3,-5,-4
Cn1nnnc1SCCNCc1ccccc1OCc1ccc(Cl)cc1,2681,-1,-15,0
CCCCOc1ccc(C(=O)NCC(=O)NC(C)CCc2ccccc2)cc1 (stereo not drawn),6759,-2,-7,-3
COC(=O)Cn1cnc2ccccc2c1=O,2392,3,-2,0
CC(C)(C)SCCNS(=O)(=O)c1ccc2ccccc2c1,23401*,-4,-5,-2
SMILES,Autofluor counter,Anthrax LF prot,BoNT F protease,BoNT-A LC inh2
Cc1ccc(CNc2ncc(-c3ccc4c(c3)OCO4)n2C)cc1,22743*,-4,1,1
CCN1CCN(c2nc3ccccc3s2)CC1,20785*,1,0,u
CCCCc1[nH]c(=O)c(C#N)c2c1CSC(C)(C)C2,22475*,-4,1,2
CCCCc1c(O)nc(SCC(=O)Nc2ccc(OC)cc2)n(-c2ccc(C)c(C)c2)c1=O,2986,6,-2,0
Cc1cc(Oc2nnnn2-c2ccccc2)ccc1Cl,19957*,-2,1,u
Cc1nc(=O)c(-c2ccccc2)c(C)n1-c1ccc(C(=O)O)cc1,22979*,0,-1,1
CCCCc1ccc(-c2csc(/C(C#N)=C\c3ccc(C)o3)n2)cc1,22503*,4,1,6
CC(=O)Nc1ccc(C(=O)NNC(=O)CCc2ccccc2)cc1,23567*,-2,-3,-2
CC(OC(=O)C1CC1)C(=O)Nc1cc(Cl)cc(Cl)c1 (stereo not drawn),3104,-1,-10,0
Cc1ccc2[nH]c3c(=O)n(CCCN4CCN(C)CC4)cnc3c2c1,23434*,0,-6,-3
CS(=O)(=O)N1CCN(c2ccccc2NC(=O)c2cc(Br)ccc2Cl)CC1,4695,-6,-2,0
